Source: PubChem BioAssay
TDP43 rescue: inhibitors of TDP-43 toxicity in yeast | TDP-43 expressing yeast growth rescue, BacTiter-Glo, 24 h | Potency, µM (top dose mostly 46.1 µM), without a hit: at the top dose growth rescue (activation), actives largely listed as activators | 410,000 compounds, 1.8% hits; further: % of control where 0% means no effect; nearly all actives have a fitted effect of over 50% in size
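Cell-based yeast growth screen: TDP-43 expression induced in galactose, inoculum OD600=0.02 after raffinose pregrowth to mid-log. Read-out BacTiter-Glo luminescence at 24 hr, 30 deg C; inhibition of toxicity seen as signal increase.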
Abeta yeast res: compounds reversing amyloid beta toxicity in yeast. AID 1347071. 410,000 compounds, 0.063% hits. Potency, µM (highest dose often 46.1 µM), actives largely listed as activators. yeast expressing A-beta42, growth rescue, OD600, 48 h; response scale: 0% DMSO, 100% iron-clioquinol control; further: nearly all actives have a fitted effect of over 55% in size
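Growth rescue measured by 600 nm absorbance after 48 h yeast culture at 30 C with compound. Values normalized between DMSO and an equimolar ferric chloride plus clioquinol control.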
aSyn rescue: inhibitors of alpha-synuclein toxicity in yeast; Yeast expressing alpha-synuclein, growth rescue, BacTiter-Glo, 24 h; Potency, µM (titrated, usually from 46.1 µM), without a hit: at the top dose growth rescue (activation), hits mostly activators; 370,000 compounds, 0.14% hits; further: % of control where 0% means no effect; nearly all actives have a fitted effect of over 65% in size
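Rescue of yeast growth: cells expressing toxic alpha-synuclein, induced in galactose at OD600 0.02, incubated with compound 24 h at 30 C. ATP luminescence quantified growth; inhibitors of toxicity appear as activators.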
FUS suppressor: suppressors of FUS proteinopathy in yeast. S. cerevisiae FUS-expressing, growth rescue, OD600, 24 h. Potency, µM (titrated, usually from 76.6 µM), most hits filed as activators. 390,000 compounds, 0.24% hits;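 further: plate controls were DMSO vehicle for no effect and reference control for full effect; nearly all actives have a fitted effect of over 55% in size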
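Cultures pregrown in 2.5% raffinose medium are shifted to minimal medium containing 2% galactose to express toxic FUS. Compounds are tested at several concentrations. After 24hr at 30C, growth is quantified at 600 nm absorbance.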
Active calls of the source: *; i = inactive; ? = inconclusive; nt = not tested or not shown; [ ] = remark or other dose. This is a sample that favours compounds with a hit; in the whole collection about 2.1% have one here. The call rests on the fitted dose curve; in most records, active means well fitted curve in the direction sought with a large enough effect; inconclusive means small, poorly fitted or top-dose-only effect, or another doubt; inactive means no such curve, though single readings can be large; an effect the other way counts as inactive or inconclusive. Potency means the concentration at half of the fitted maximal effect.

SMILES | TDP43 rescue | Abeta yeast res | aSyn rescue | FUS suppressor
COc1ccc(Cn2nc3n(c2=O)-c2ccccc2OC3)cc1 | 14µM* | i | nt | i
CC1(C)Cc2c(sc3nnn(CC(=O)Nc4ccccc4)c(=O)c23)CO1 | 15% | i | 14% | i
COc1cc2nc(/C=C/c3cc(OC)c(OC)c(OC)c3)sc2cc1SC | -22% | i | -3% | ?
C=CCN1C(=O)[C@H](CC(=O)NCCCOCCCC)[C@@]2(C(=O)OCC)CCCC=C12 | nt | nt | nt | i
CC(=O)N1CCc2c(sc(NC(=O)CSc3ccccc3)c2-c2nc3ccccc3s2)C1 | 23% | i | 4µM* | ?
COc1cc2cc(C(c3nnnn3C(C)(C)C)N3CCc4ccccc43)c(=O)[nH]c2cc1OC (stereo not drawn) | -22% | i | 10% | 28µM*
COc1ccc(S(=O)(=O)c2cc3cc(C(C)(C)C)cc(O)c3oc2=O)cc1 | -17% | i | nt | 40µM*
Cc1ccc2nc(N3CCN(C(=O)C4COc5ccccc5O4)CC3)sc2c1 (stereo not drawn) | 20µM* | i | nt | i
O=C1/C(=C/c2ccccc2)SC(=S)N1C1CCS(=O)(=O)C1 (stereo not drawn) | 15% | i | 1% | i
COc1ccc([C@H]2CC(=O)C=C(c3ccc(C)c([N+](=O)[O-])c3)C2)cc1 | 35µM* | i | 2% | ?
Nc1ccc(-c2nc3ccc(-c4nc5ccc(N)cc5[nH]4)cc3[nH]2)cc1 | nt | nt | -28% | nt
O=C(Nc1cc(C(F)(F)F)ccc1N1CCCC1)c1ccc2c(c1)OCO2 | 18µM* | i | -17% | i
CCOC(=O)C1=C(N)N2C(=O)C(C)SC2=C(C(=O)OC)C1c1cccc(OC)c1 (stereo not drawn) | 20µM* | i | 1% | i
Cc1nc2ccc(NS(=O)(=O)c3ccc(C)c(C)c3)cc2s1 | 27% | i | 19% | i
O=C(O)Cc1ccc(Oc2ncc(C(F)(F)F)cc2Cl)cc1 | 13µM* | i | 2% | i
COc1ccc(C2=CC(=O)CC(c3ccc(F)cc3)C2)cn1 (stereo not drawn) | 18µM* | i | 6% | i
COc1ccc([C@H]2CC(=O)C=C(c3cc(F)ccc3F)C2)cc1OC | 22µM* | i | 7% | i
S=C(NCCc1ccccc1)N1CCC2CC1c1cc(-c3ccc4c(c3)OCO4)ccc12 (stereo not drawn) | ? | i | -11% | i
O=C(CCc1ccccc1)NC(=S)Nc1ccccc1[N+](=O)[O-] | 13µM* | ? | 7% | i
Cc1ccc(CN[C@@H]2CC[C@@]34CCCN3C(=O)CCC[C@H]4C2)cc1 | nt | nt | nt | i
Cc1nn(CCC(=O)NNC(=O)Nc2ccc(Cl)cc2)c(C)c1[N+](=O)[O-] | nt | nt | nt | i
CN(C)CCOC1c2ccccc2CCc2ccc3ccccc3c21 (stereo not drawn) | 16µM* | i | ? | i
CCc1ccccc1NC(=O)Nc1ccc2c(c1)N(CC)C(=O)c1ccccc1S2 | 2% | i | nt | i
COc1ccc(OC)c(C(=O)c2ccc([N+](=O)[O-])cc2)c1 | -20% | i | 12% | i
C[C@@H]1CCN(C2CC2)S(=O)(=O)c2c(cccc2N2CCC[C@H]2CO)O1 | nt | nt | nt | i
SMILES | TDP43 rescue | Abeta yeast res | aSyn rescue | FUS suppressor
Cc1cccc(Nc2nc(-c3ccc(O)c(O)c3)cs2)n1 | 5% | i | 0% | i
CC(=O)NC(=S)NNC(=O)C(c1ccccc1)c1ccccc1 | 18µM* | i | 22µM* | i
Cc1ccc(C)c(N2CCN(C(=O)C3CCCN(S(=O)(=O)c4ccc5c(c4)oc(=O)n5C)C3)CC2)c1 (stereo not drawn) | 2% | i | nt | ?
c1csc(CSc2nnc3sc4ccccc4n23)c1 | 14µM* | i[9.22 µM] | -1% | i
CN(C)c1ccc(/C=C2\C=Cc3ccccc32)c(F)c1 | nt | nt | -12% | nt
O=C(Cc1cccs1)NNC(=S)NCc1ccc(Cl)cc1 | 4% | i | -6% | i
O=S(=O)(c1ccc2c(Cl)cccc2c1)N1CCN(c2nc(-c3cccs3)nc3ccccc23)CC1 | nt | nt | -3% | nt
O=C(Nc1ccccc1)c1ccccc1Oc1ccc(C(F)(F)F)cc1[N+](=O)[O-] | 20µM* | i | 18% | i
O=C(COc1ccccc1Cl)Nc1nc2c(s1)CCCC2 | 11µM* | i | nt | i
COc1ccc(C(=O)NCC2OCCc3ccccc32)c(O)c1 (stereo not drawn) | 14µM* | i | -12% | i
